# Compound activity from PubChem BioAssay.
# Compounds with a hit are over-represented: about 6.2% of the library has one in this group of screens.
# FMDV antiviral: High Throughput Screening for Foot and Mouth Disease Virus Antivirals; FMDV antiviral cell-based qHTS; Potency, µM (doses to about 57.9 µM), most hits filed as inhibitors; actives 1.2% (n = 410,000); AID 1159524, 2015; calls by dose curve; tested in HEK293T cells; note: read-out not given here; nearly all actives have a fitted effect of over 45% in size
# LASV entry inh: qHTS for Inhibitors of binding or entry into cells for Lassa Virus. actives 1.2% (n = 300,000). AID 540256, 2011. Potency, µM (highest dose often 37.9 µM), hits mostly inhibitors. Lassa virus pseudotype entry inhibition, cell reporter; calls by dose curve; tested in HEK293 cells; note: nearly all actives have a fitted effect of over 50% in size
# Marburg entry inh: qHTS for inhibitors of binding or entry into cells for Marburg Virus; actives 1.8% (n = 300,000); Potency, µM (highest dose often 37.8 µM), usual class: inhibitors; Marburg virus pseudotyped entry inhibition, cell reporter; calls by dose curve; tested in HEK293 cells
# HCMV antiviral: qHTS Assay for inhibitors of the human cytomegalovirus (HCMV). HFF cells, HCMV-luciferase reporter, 72 h; active compounds read low. activity change, negative = inhibition, % at 57.5 µM. actives 4.5% (n = 410,000). AID 1259415, 2018; in the data active = activity change below about -60%; inconclusive = no clear call, values can overlap the other calls; inactive = above about -39%
#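 After 16 h attachment at 37C, HFF cells received test compound and HCMV-luciferase (1 PFU/cell); reporter luminescence read 72 h later, data normalized against buffer-only and known inhibitor Salinomycin.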
# Numbers stand for hits; n = inactive; u = inconclusive; x = not tested or not shown; + = active, no number.
SMILES,FMDV antiviral,LASV entry inh,Marburg entry inh,HCMV antiviral
CCOc1cccc2cc(C(=O)N3CCc4ccccc43)c(=O)oc12,n,n,n,n
O=C(CSc1nc2ncccc2[nH]1)c1ccc2c(c1)OCO2,n,x,x,n
COc1ccccc1N(/N=C1\Sc2ccccc2C1=O)C(C)=O,u,x,x,n
O=C(Nc1ccc2nc3n(c(=O)c2c1)CCCC3)c1cncc(Br)c1,n,x,x,-63
CC(NC1CCCCC1)C(O)C12CC3CC(CC(C3)C1)C2 (centres undefined),n,u,7.3µM,n
Cc1ccc(C)c(Cn2c(=O)n(-c3ccc(Cl)cc3)c(=O)c3c(C)c(C)sc32)c1,n,u,n,n
Cc1ccc(-c2ccc(C(=O)NCc3ccccc3)o2)c2ccccc12,n,6.5µM,n,n
O=C(/C=C/c1ccc(Br)cc1)NCc1cccs1,n,2.6µM,n,-61
Cc1ccc(C(=O)NC(=S)NNC(=O)c2ccccc2O)cc1,n,n,u,-81
COc1cc2nc3occc3c(OC)c2cc1OC,n,u,n,-71.9
NC(=NC1CCCCC1)c1ccc(Cl)cc1,1.4µM,n,u,n
Cn1c(=O)n(C)c2cc(NS(=O)(=O)c3ccc(Br)s3)ccc21,n,n,n,n
CN(Cc1ccc(F)cc1)C(=O)c1cccc(S(=O)(=O)N2CCN(Cc3ccccc3)CC2)c1,u,u,u,n
CCOc1cccc(CN2CCCC(C(=O)Nc3cccc(-n4cccn4)c3)C2)c1 (centres undefined),n,n,u,n
C=CCn1c(SCC(=O)Nc2ccc(Br)cc2)nc(O)cc1=O,n,x,x,-100
O=C(NCc1nc(-c2ccc(C(F)(F)F)cc2)no1)Nc1ccc(OC(F)(F)F)cc1,n,u,u,-97
Nc1nc(CN2CCN(c3ccccc3F)CC2)nc(Nc2ccc3c(c2)OCCO3)n1,22µM,n,n,n
CC(C)(C)OC(=O)N1CC=C2C(C#N)=C(N)C(C#N)(C#N)C(c3cccs3)C2C1 (centres undefined),22µM,n,n,n
S=c1[nH]nc(-c2ccncc2)n1/N=C/C(Cl)=C\c1ccccc1,n,x,x,-87
COc1ccc(NC(=O)c2cc(C)no2)cc1OC,n,u,n,n
CCCC1CCC(c2ccc(C(=O)NN)cc2)CC1 (centres undefined),n,u,n,-78.8
COC(=O)N1C(=O)[C@](CC(C)C)(c2ccccc2)N1C(=O)OC,35µM,x,x,n
COc1ccc(C2NN=C(c3c[nH]c4ccccc34)C2O)cc1 (centres undefined),n,x,x,n
Cc1ccc(-c2cc(-c3ccc(C)cc3)[n+](C)o2)cc1,u,11.6µM,3.55µM,-102.8
CN=C1S/C(=C\c2ccc(N3CCOCC3)cc2C)C(=O)N1C,n,n,n,n
SMILES,FMDV antiviral,LASV entry inh,Marburg entry inh,HCMV antiviral
COc1ccc(S(=O)(=O)N2CCN(Cc3ccccc3)CC2)c(C)c1,n,x,x,n
COc1ccc(/C(C)=N/NC(=O)c2nnn(-c3nonc3N)c2-c2cccs2)cc1OC,n,n,n,+
CCCCn1c(SCC(=O)N2c3ccccc3Sc3ccccc32)nc2c1c(=O)n(C)c(=O)n2C,u,u,11µM,n
O=C(c1cccc(S(=O)(=O)N2CCCC2)c1)N1CCN(c2ccccc2)CC1,n,n,u,n
COCCn1c(N2CCN(c3ccc(OC)cc3)CC2)nc2c1c(=O)n(C)c(=O)n2C,n,u,n,n
COCCN(C(=O)CSc1nnc(C)n1Cc1ccccc1)c1c(N)n(Cc2ccccc2)c(=O)[nH]c1=O,n,n,u,x
COCCn1c(C)cc(C(=O)CSc2nc(C)nc3sc4c(c23)CCC4)c1C,n,10µM,3.7µM,-80
S=c1[nH]nc(COc2ccccc2)n1/N=C/C(Cl)=C/c1ccccc1,35µM,18µM,n,n
Clc1cccc(OCc2nnc(-c3ccccc3Br)o2)c1,n,n,n,n
CC1=C/C(=N\OS(=O)(=O)c2ccccc2)C(C(C)C)=CC1=O,28µM,u,u,-82
Cc1ccc(S(=O)(=O)N2CCCc3cc(NC(=O)c4ccccc4Cl)ccc32)cc1,n,n,x,n
O=C1/C(=C\c2cc(Cl)c(O)c(Cl)c2)SC(=S)N1Cc1ccccc1,u,3.98µM,6.31µM,-99.0
CCc1ccccc1NS(=O)(=O)c1cccc2nsnc12,n,x,x,n
C=CCSC1=C(C#N)C(c2ccccc2OCC)C(C#N)C(=O)N1 (centres undefined),x,n,u,n
Cc1ccn2c(NC3CCCCC3)c(-c3cccc(-c4cccc(Cl)c4)c3)nc2c1,u,x,x,n
C/C(=N\NS(=O)(=O)c1ccc(C)cc1)c1cccs1,n,n,n,n
Cc1cccc(CN2CCN(C(c3ccccc3)c3ccc(Cl)cc3)CC2)c1 (centres undefined),u,n,u,n
